# Assay outcomes: PubChem, National Center for Advancing Translational Sciences (NCATS)
# Most compounds without a hit are left out; they make up all but 1.5% or so of the library.
# TrxR1 substrate: qHTS Assay for Substrates of Mammalian Selenoprotein Thioredoxin Reductase 1 (TrxR1): qHTS | Potency, µM (titrated, usually from 114 µM), without a hit: top-dose activity change, negative = substrate turnover | purified TrxR1 substrate turnover, NADPH consumption readout | Thioredoxin reductase 1, cytoplasmic (Rattus norvegicus), O89049 | 0.01% of 390,000 active; further: potency means the concentration at half of the fitted maximal effect; nearly all actives have a fitted effect of over 50% in size
#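 Rat TrxR1, dispensed at 90 nM, was prereduced with 400 uM NADPH (final) for 5 min at ~22 deg C, then incubated with compound 15 min before 400 uM selenite. A first-read NADPH fluorescence drop versus no-compound background flagged substrates.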
# rTrxR1 inhibitor: qHTS Assay for Inhibitors of Mammalian Selenoprotein Thioredoxin Reductase 1 (TrxR1): qHTS. AID 588453, 2011. 1% of 390,000 active. recombinant rTrxR1, NADPH fluorescence consumption, selenite substrate. Potency, µM (titrated, usually from 114 µM), inactives show top-dose activity change, negative = inhibition, usual class: inhibitors. Thioredoxin reductase 1, cytoplasmic (Rattus norvegicus), O89049; further: potency means the concentration at half of the fitted maximal effect; nearly all actives have a fitted effect of over 65% in size
#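 Rat TrxR1 (90 nM in the dispensed reagent) was pre-reduced with 400 uM NADPH for 5 min at room temperature, then incubated with compound for 15 min. After 400 uM selenite was added, NADPH fluorescence (Ex 340/Em 450 nm) was followed for 8 min.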
# Eya2 phos inh: qHTS Assay for Inhibitors of the Phosphatase Activity of Eya2; 0.006% of 330,000 active; Potency, µM (highest dose often 76.9 µM), for inactives: at the highest dose activity, negative = inhibition, usual class: inhibitors; AID 488837, 2010; Protein phosphatase EYA2 (Homo sapiens), O00167; recombinant Eya2, OMFP fluorescence dephosphorylation (OMFP is methylfluorescein phosphate); further: potency means the concentration at half of the fitted maximal effect
# Target sequence (O00167 whole entry, looked up): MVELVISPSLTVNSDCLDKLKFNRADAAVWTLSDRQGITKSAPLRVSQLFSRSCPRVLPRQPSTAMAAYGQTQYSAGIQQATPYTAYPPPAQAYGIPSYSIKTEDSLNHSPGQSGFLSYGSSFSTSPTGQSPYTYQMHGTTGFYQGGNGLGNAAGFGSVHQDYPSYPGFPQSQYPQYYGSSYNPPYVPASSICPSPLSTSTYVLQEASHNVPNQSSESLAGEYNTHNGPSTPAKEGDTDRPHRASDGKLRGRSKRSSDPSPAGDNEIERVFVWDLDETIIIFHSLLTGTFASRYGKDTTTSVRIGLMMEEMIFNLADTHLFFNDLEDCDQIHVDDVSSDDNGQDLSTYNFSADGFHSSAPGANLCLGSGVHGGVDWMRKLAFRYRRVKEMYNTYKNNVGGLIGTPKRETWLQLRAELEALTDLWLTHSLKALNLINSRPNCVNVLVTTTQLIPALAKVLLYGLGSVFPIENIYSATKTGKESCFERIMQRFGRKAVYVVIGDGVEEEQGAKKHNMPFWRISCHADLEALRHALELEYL
#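 Eya2 protein (added as 0.2 uM solution) was preincubated with compound for 10 min at ambient temperature in 50 mM HEPES pH 7.5, 50 mM NaCl, 5 uM MgCl2, 0.05% BSA, 1 mM DTT. OMFP (added at 50 uM) then reacted 10 min; fluorescence read at 485/525 nm.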
# IDH1 R132H inh: qHTS for Inhibitors of mutant isocitrate dehydrogenase 1 (IDH1): qHTS; Isocitrate dehydrogenase [NADP] cytoplasmic (Homo sapiens), O75874; IDH1-R132H enzyme, NADPH consumption, diaphorase/resazurin fluorescence; Potency, µM (top dose mostly 76.6 µM), for inactives: at the highest dose activity change, negative = inhibition, usual class: inhibitors; 0.093% of 390,000 active; AID 602179, 2012; further: potency means the concentration at half of the fitted maximal effect; nearly all actives have a fitted effect of over 65% in size
#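 IDH1-R132H (0.5 ug/mL dispensed) in pH 7.5 Tris buffer was preincubated 30 min with compound, then given a substrate mix of 0.016 mM NADPH and 2 mM alpha-KG for 80 min at room temperature; remaining NADPH was read by diaphorase/resazurin fluorescence.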
# FBPA coupling cs: qHTS Assay for Inhibitors of Fructose-1,6-bisphosphate Aldolase from Giardia Lamblia: Coupling assay counterscreen | 0.67% of 290,000 active | activity change, negative = inhibition, % at 58.2 µM, hits read low | AID 2472, 2010 | coupling enzyme system counterscreen, AmpLite Red fluorescence; in the data active means activity change below about -30%
#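 Activity here indicates interference with the coupling reaction, not aldolase inhibition. Compounds at 57.5 uM final met coupling enzymes for 10 min at RT; substrate and AmpLite Red detection followed, with a 525/598 nm fluorescence read after 20 min.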
# An asterisk follows results filed as active; ? = inconclusive; nt = not tested or not shown; ! = repeats disagree; [ ] = dose if it differs, or a comment. Unless noted, the call rests on the fitted dose curve; in most records, active means well fitted curve in the direction sought with a large enough effect; inconclusive means small, poorly fitted or top-dose-only effect, or another doubt; inactive means no such curve, though single readings can be large; an effect the other way counts as inactive or inconclusive. On the % scale 0 is the no-effect control and ±100 the full control effect.
SMILES,TrxR1 substrate,rTrxR1 inhibitor,Eya2 phos inh,IDH1 R132H inh,FBPA coupling cs
N#CC(C#N)=NNc1ccc(OC(F)(F)F)cc1,nt,nt,nt,nt,12
CO/C1=C\C(C)=C\[C@@H](C)[C@@H](O)[C@@H](C)C/C(C)=C/C=C/[C@H](OC)[C@@H]([C@@H](C)[C@@H](O)[C@H](C)[C@@]2(O)C[C@@H](O)[C@H](C)C(C(C)C)O2)OC1=O (some centres undefined),nt,nt,nt,nt,-10
COC(=O)C[C@]1(C(=O)OC)CN(C#N)N(c2ccc(Cl)cc2)C12c1ccccc1-c1ccccc12,4%[11.4 µM],-25%[11.4 µM],-21%,-7%,0
C=CCN1C[C@H](C)N([C@H](c2ccc(C(=O)N(CC)CC)cc2)c2cccc(O)c2)C[C@H]1C,nt,nt,nt,nt,0
CC(C)(C)c1cc(C=C(C#N)C#N)cc(C(C)(C)C)c1O,?,?,5%,-7%,nt
Cn1cccc1/C=C1/C(=O)NC(=S)N(Cc2ccc(F)cc2)C1=O,-2%,45µM*,7%,2%,-4
CCC(C)N1C(=O)/C(=C/c2ccc3c(c2)CCN3CCCCl)C(=O)NC1=S (centres undefined),0%,13µM*,3%,-1%,1
Cc1cc(C=C2C(=O)NC(=O)NC2=O)c(C)n1-c1ccc2c(c1)OCO2,-11%,-35%,14%,4%,-2
CN1C(=O)NC(c2cccc(O)c2)C(C(=O)c2cccs2)C1(O)C(F)(F)F (centres undefined),-5%,32µM*,3%,0%,0
O=C(O)CCCc1ccc(N(CCCl)CCCl)cc1,12%[57.1 µM],50µM*,-2%,4%,1
N[C@@H](Cc1ccc(N(CCCl)CCCl)cc1)C(=O)O,2%,?,10%,13%,nt
COc1ccc(NC2CC(=O)N(C(C)C)C2=O)cc1 (centres undefined),2%[57.1 µM],3.5µM*,1%,3%,-23
COC(=O)[C@@H]1C[C@H]1[C@@H](NP(=O)(c1ccccc1)c1ccccc1)c1ccccc1,0%,16µM*,8%,-1%,6
C[N+](C)(C)CC(=O)O,-2%[57.1 µM],27µM*!,-4%,3%,nt
O=C1NC(=O)N(CCC2=CCCCC2)C(=O)/C1=C/c1ccc(O)cc1,-6%,?,0%,-2%,0
NC(=O)C1=CN(C2OC(COP(=O)(O)OP(=O)(O)OC[C@H]3O[C@@H](n4cnc5c(N)ncnc54)[C@H](OP(=O)(O)O)[C@H]3O)C(O)C2O)C=CC1 (some centres undefined),nt,3%[57.1 µM],nt,nt,nt
O=C(O)c1cccc2c1NC(c1cccc([N+](=O)[O-])c1)C1CC(Sc3ccccc3[N+](=O)[O-])C(Cl)C21 (centres undefined),-6%[57.1 µM],-10%[57.1 µM],0%,29µM*,12
COc1ccccc1CNC(=O)CCC1N=C2c3ccccc3N=C(SCc3cccc(Cl)c3)N2C1=O (centres undefined),21%,73%,nt,-9%,nt
CC(=O)NC(Cc1ccc(N(CCCl)CCCl)cc1)C(=O)O (centres undefined),9%[57.1 µM],32µM*,9%,6%,2
CN(C)c1ccc(N=O)cc1,?,5µM*,nt,nt,nt
CC(C)[C@H](NC(=O)[C@H](CC(=O)O)NC(=O)[C@H](Cc1ccccc1)NC(=O)[C@@H](C)NC(=O)[C@@H](N)Cc1ccc(O)cc1)C(=O)N[C@H](C(=O)NCC(N)=O)C(C)C,nt,nt,nt,nt,-3
O=c1ccc2cc(O[C@H]3OC(CO)C(O)C(O)C3O)c(O)cc2o1 (some centres undefined),nt,nt,nt,nt,2
CN1CCC(O)(c2ccc(Cl)cc2)C(C(=O)c2ccc(Cl)cc2)C1 (centres undefined),4%,0.11µM*,10%,-12%,2
CN1C(=O)NC(=O)/C(=C/c2ccc([N+](=O)[O-])s2)C1=O,-5%,?,8%,2%,-21
CN1CCc2cc(O)cc3c2[C@H]1Cc1ccc(O)c(O)c1-3,15%[57.1 µM],?,4%,0%,nt
SMILES,TrxR1 substrate,rTrxR1 inhibitor,Eya2 phos inh,IDH1 R132H inh,FBPA coupling cs
O=c1[nH]c(=S)n(C2CC2)c(O)c1/C=N/Nc1ccccc1,2%,-20%,7%,5%,-1
C=CCn1c(O)c(/C=C2/C=c3ccccc3=N2)c(=O)[nH]c1=S,-7%,20µM*,15%,-5%,2
O=C1NC(=O)N(CCC2=CCCCC2)C(=O)/C1=C/c1cccs1,4%[57.1 µM],7.9µM*,22%,0%,5
CC(C)C1C(=O)O[C@@H]2CCN3CC=C(COC(=O)[C@](C)(O)[C@]1(C)O)[C@H]23 (some centres undefined),nt,nt,nt,nt,1
CCOc1ccc(N2C(=O)NC(=O)/C(=C\c3ccccc3[N+](=O)[O-])C2=O)cc1,1%,8.9µM*,2%,2%,8
CCOc1ccccc1N1C(=O)NC(=O)/C(=C/c2ccc3c4c(cccc24)CC3)C1=O,87%,22µM*,-5%,2%,2
Nc1c(C(=O)NCCN2CCOCC2)c2nc3ccccc3nc2n1Cc1ccccc1,24%[57.1 µM],14%,-1%,13%,-4
O=C1NC(=O)C(=Cc2cc3c(cc2[N+](=O)[O-])OCO3)C(=O)N1,9%,8.9µM*,6%,4%,0
COC(=O)C(O)C(O)(CCC(C)C)C(=O)OC1C(OC)=CC23CCCN2CCc2cc4c(cc2C13)OCO4 (centres undefined),nt,nt,nt,nt,1
O=C(O)c1ccccc1-c1ccc(C=C2C(=O)N(c3ccccc3)C(=S)N(c3ccccc3)C2=O)o1,1%,8.9µM*,14%,-3%,1
